Pol III holo inh – qHTS Assay for Inhibitors of DNA Polymerase III Holoenzyme System; reconstituted DNA polymerase III holoenzyme replication, biochemical; Potency, µM (series often up to 57.1 µM), for the others: at the top dose activity change, negative = inhibition; 0.25% of 71,000 active; AID 603, 2007; further: potency means the concentration at half of the fitted maximal effect; on the % scale 0 is the no-effect control and ±100 the full control effect
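Reconstituted *E. coli* holoenzyme (0.35 nM Pol III, 1 nM beta, 154 nM SSB, 2 nM primase) was preincubated with compound for 15 min at RT. Synthesis on 1.4 nM ssM13Gori ran 35 min, then was stopped with PicoGreen/EDTA and read as dsDNA fluorescence.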
BRCT inh green – qHTS Assay for Inhibitors of BRCT-Phosphoprotein Interaction (Green Fluorophore). Breast cancer type 1 susceptibility protein (Homo sapiens), P38398. BRCA1 BRCT-phosphopeptide binding, green fluorescence polarization. Potency, µM (series often up to 76.9 µM), inactives show at the top dose activity change, negative = inhibition, most hits filed as inhibitors. 0.05% of 75,000 active. AID 875, 2007;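 further: potency means the concentration at half of the fitted maximal effect; plate controls were peptide without protein for full effect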
Target sequence (P38398 whole entry, looked up): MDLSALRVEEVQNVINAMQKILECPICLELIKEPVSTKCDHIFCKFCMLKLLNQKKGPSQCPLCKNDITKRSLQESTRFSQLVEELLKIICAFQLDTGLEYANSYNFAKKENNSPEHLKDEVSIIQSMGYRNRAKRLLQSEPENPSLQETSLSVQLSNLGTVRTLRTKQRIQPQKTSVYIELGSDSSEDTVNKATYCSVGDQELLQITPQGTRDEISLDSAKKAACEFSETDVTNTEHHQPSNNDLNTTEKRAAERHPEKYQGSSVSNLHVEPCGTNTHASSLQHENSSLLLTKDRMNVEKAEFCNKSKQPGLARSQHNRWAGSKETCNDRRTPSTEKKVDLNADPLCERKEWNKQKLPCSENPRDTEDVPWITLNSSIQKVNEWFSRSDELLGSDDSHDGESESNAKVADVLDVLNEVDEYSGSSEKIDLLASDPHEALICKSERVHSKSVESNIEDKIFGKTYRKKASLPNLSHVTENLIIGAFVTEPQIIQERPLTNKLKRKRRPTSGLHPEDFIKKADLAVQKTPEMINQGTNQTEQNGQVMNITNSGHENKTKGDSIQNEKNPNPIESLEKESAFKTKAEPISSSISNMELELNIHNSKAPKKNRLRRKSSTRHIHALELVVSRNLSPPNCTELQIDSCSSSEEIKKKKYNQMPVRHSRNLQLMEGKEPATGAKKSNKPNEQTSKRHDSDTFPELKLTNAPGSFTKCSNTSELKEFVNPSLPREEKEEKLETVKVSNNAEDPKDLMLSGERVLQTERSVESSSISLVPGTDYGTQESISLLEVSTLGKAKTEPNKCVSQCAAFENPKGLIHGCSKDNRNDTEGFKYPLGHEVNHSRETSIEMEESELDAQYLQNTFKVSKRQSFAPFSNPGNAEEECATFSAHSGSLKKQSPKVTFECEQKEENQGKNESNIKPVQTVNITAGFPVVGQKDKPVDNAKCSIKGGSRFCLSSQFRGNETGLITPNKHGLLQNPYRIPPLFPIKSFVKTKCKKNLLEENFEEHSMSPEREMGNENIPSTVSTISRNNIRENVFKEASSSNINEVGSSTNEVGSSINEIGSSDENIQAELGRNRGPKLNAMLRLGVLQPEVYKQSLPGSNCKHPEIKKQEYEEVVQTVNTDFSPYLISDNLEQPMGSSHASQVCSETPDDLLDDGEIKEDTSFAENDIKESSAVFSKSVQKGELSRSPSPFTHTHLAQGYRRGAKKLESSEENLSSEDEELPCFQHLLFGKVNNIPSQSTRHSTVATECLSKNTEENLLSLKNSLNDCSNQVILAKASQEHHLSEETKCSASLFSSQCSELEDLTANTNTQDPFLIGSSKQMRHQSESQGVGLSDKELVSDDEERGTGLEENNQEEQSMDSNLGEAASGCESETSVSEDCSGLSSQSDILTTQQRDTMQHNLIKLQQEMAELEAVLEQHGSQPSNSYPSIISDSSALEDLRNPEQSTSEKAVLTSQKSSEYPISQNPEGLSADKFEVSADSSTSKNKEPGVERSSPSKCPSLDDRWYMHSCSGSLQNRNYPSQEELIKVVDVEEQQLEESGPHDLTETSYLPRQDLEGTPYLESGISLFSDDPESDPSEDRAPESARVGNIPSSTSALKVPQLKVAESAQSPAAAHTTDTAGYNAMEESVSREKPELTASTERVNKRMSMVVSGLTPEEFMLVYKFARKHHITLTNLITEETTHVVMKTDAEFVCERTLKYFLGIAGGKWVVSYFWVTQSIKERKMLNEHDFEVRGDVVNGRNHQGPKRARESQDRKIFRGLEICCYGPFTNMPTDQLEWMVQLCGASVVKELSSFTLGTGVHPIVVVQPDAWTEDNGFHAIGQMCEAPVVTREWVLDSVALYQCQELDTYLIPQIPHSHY
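Compounds were incubated for 12 min at room temperature with a complex of 100 nM fluorescein-tagged pBACH1 decapeptide and 250 nM His-tagged BRCT protein. Buffer was phosphate pH 7.3 with EDTA, DTT and Tween 20. Disruption of binding lowers the polarization signal.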
YjeE inh – qHTS Assay for Inhibitors of YjeE; Potency, µM; tRNA threonylcarbamoyladenosine biosynthesis protein TsaE (Escherichia coli (strain …; purified YjeE enzyme, qHTS inhibition assay; 0.05% of 71,000 active; AID 605, 2007
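Fluorescence polarization of a BODIPY Texas Red–ADP probe (2 uM) bound to purified YjeE (10 uM) was read after 15 min room-temperature incubation with compounds. Loss of polarization marks inhibitors; ADP serves as titrated control.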
BRCT inh red – qHTS Assay for Inhibitors of BRCT-Phosphoprotein Interaction (Red Fluorophore); Breast cancer type 1 susceptibility protein (Homo sapiens), P38398; BRCT-phosphopeptide binding, red fluorescence polarization; Potency, µM (doses to about 76.9 µM), for inactives: at the highest dose activity change, negative = inhibition, most hits filed as inhibitors; 0.03% of 75,000 active; AID 892, 2007; further: on the % scale 0 is the no-effect control and ±100 the full control effect
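Fluorescence polarization: 100 nM His-tagged BRCA1 BRCT with 100 nM TAMRA-labelled phospho-BACH1 decapeptide, phosphate buffer pH 7.3 with 150 mM NaCl, DTT, 0.01% Tween 20; 12 min RT. Binding inhibition seen as FP decrease.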
ERK AVP block – qHTS Assay for Inhibitors of the ERK Signaling Pathway using a Homogeneous Screening Assay | AID 995, 2007 | 0.99% of 72,000 active | HEK293-V1b, vasopressin-stimulated pERK AlphaScreen | Potency, µM (highest dose often 57.5 µM), for the others: at the highest dose activity, negative = inhibition, usual class: inhibitors; further: potency means the concentration at half of the fitted maximal effect; on the % scale 0 is the no-effect control and ±100 the full control effect; nearly all actives have a fitted effect of over 55% in size
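qHTS, compounds titrated on V1b-expressing HEK293 cells. Preincubation 30 min at 37C, vasopressin 25 nM for 5 min, lysis 10 min, bead incubation 5 hr at room temperature.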
Active calls of the source: *; [ ] = remark or other dose. This is a sample that favours compounds with a hit; in the whole collection about 1.2% have one here. The call rests on the fitted dose curve; in most records, active means well fitted curve in the direction sought with a large enough effect; inconclusive means small, poorly fitted or top-dose-only effect, or another doubt; inactive means no such curve, though single readings can be large; an effect the other way counts as inactive or inconclusive.

`N#C/C(C(N)=O)=c1/ccc2c(c1)N1C3=C(CCCC3)CC3CCCCC31N=2` (stereo unspecified) gave Pol III holo inh 1%, BRCT inh green -1%, YjeE inh 40µM*, BRCT inh red -1% and ERK AVP block inconclusive.
For O=C(Cc1ccccc1)Nc1ccc(-c2nnc(-c3ccco3)o2)cc1 the results were Pol III holo inh -3%, BRCT inh green 0%, YjeE inh inactive, BRCT inh red -1% and ERK AVP block 19%.
CCOC(=O)CCCCCCCCCCCCC1C=CCC1 (stereo unspecified) was read as BRCT inh green -2%, BRCT inh red 1% and ERK AVP block 7%.
For O=Cc1ccc(CO)o1 the results were Pol III holo inh 2%, BRCT inh green 0%, YjeE inh inactive, BRCT inh red 0% and ERK AVP block 4%.
For OC[C@@H]1O[C@@H](n2cnc3c(NCCc4ccccc4)ncnc32)[C@@H](O)[C@H]1O the results were Pol III holo inh -5% and YjeE inh inactive.
`COc1ccc(CCNC(=O)COC(=O)c2ccco2)cc1OC` gave Pol III holo inh -3%, BRCT inh green -1%, YjeE inh inactive, BRCT inh red 2% and ERK AVP block -3%.
`Cc1ccc(S(=O)(=O)N=Nc2c(O)[nH]c3cc(O)c(C(=O)O)cc23)cc1` gave Pol III holo inh -5%[11.4 µM], BRCT inh green -2%[15.4 µM], YjeE inh inactive, BRCT inh red -1%[15.4 µM] and ERK AVP block -14%[11.5 µM].
For CCc1ccc(C2CC(c3ccccc3)n3ncnc3N2)cc1 (stereo unspecified) the results were Pol III holo inh -4%, BRCT inh green 1%, YjeE inh inactive, BRCT inh red -1% and ERK AVP block 32µM*.
Screening O=C(Cc1ccc(Cl)cc1)Nc1ccc(-c2nnc(-c3ccco3)o2)cc1 returned Pol III holo inh 20µM*, BRCT inh green 2%, YjeE inh inactive, BRCT inh red 0% and ERK AVP block -24%.
Screening c1ccc(-c2csc(N3CCN(c4ccccn4)CC3)n2)cc1 returned Pol III holo inh -5%, BRCT inh green -1%, YjeE inh inactive, BRCT inh red 1% and ERK AVP block 16µM*.
COC(=O)NC(CC(C)=O)c1cccc(F)c1 (stereo unspecified) was read as BRCT inh green -1%[15.4 µM], BRCT inh red -1%[15.4 µM] and ERK AVP block 17%[11.5 µM].
For CC(=O)Nc1c(I)c(C(=O)N[C@H]2[C@@H](O)[C@H](O)[C@H](CO)O[C@@H]2O)c(I)c(N(C)C(C)=O)c1I the results were Pol III holo inh -9%[25.6 µM], BRCT inh green -2%[34.4 µM], YjeE inh inactive, BRCT inh red 0%[34.4 µM] and ERK AVP block 1%[25.7 µM].
Screening CCOc1ccc2noc3c2c1C(=O)c1ccccc1-3 returned Pol III holo inh 244%, BRCT inh green 4µM*, YjeE inh inactive, BRCT inh red -1% and ERK AVP block -28%.
For Cn1c(C(=O)N2CCCC(C(=O)NCc3cccs3)C2)cc2sccc21 (stereo unspecified) the results were Pol III holo inh 0%, BRCT inh green 0%, YjeE inh inactive, BRCT inh red 1% and ERK AVP block inconclusive.
`CCOC(=O)C1CCN(S(=O)(=O)c2cccc(-c3cn4cccc(C)c4n3)c2)CC1` gave Pol III holo inh -3%, BRCT inh green 0%, YjeE inh inactive, BRCT inh red 0% and ERK AVP block 20µM*.
N=C(N)SCc1cccc2c(=O)cc(-c3ccccc3)oc12 was read as Pol III holo inh -6%[11.4 µM], BRCT inh green -2%[15.4 µM], YjeE inh inactive, BRCT inh red -1%[15.4 µM] and ERK AVP block 2%[11.5 µM].
Screening N=C1C=CC(=C(c2ccc(N)cc2)c2ccc(N)cc2)C=C1 returned Pol III holo inh -15%[11.4 µM], BRCT inh green 6%[15.4 µM], YjeE inh inconclusive, BRCT inh red 1%[15.4 µM] and ERK AVP block 13µM*.
For NC(=S)SCCC(=O)O the results were Pol III holo inh -5%[11.4 µM], BRCT inh green -1%[15.4 µM], YjeE inh inactive, BRCT inh red 1%[15.4 µM] and ERK AVP block -18%[11.5 µM].
For COc1ccc(N2Cc3cccc(C(=O)O)c3C2=O)cc1 the results were Pol III holo inh 16µM*, BRCT inh green -6%, YjeE inh inactive and BRCT inh red -7%.
Screening Cc1cccc(N2CCN(CC(=O)NCC3CCCCC3)CC2)c1C returned Pol III holo inh -6%, BRCT inh green -1%, YjeE inh inactive, BRCT inh red 1% and ERK AVP block 25µM*.
`COc1ccc(OC2C=CC(c3ccccc3)OC2CO)c(C(C)(C)C)c1` (stereo unspecified) gave BRCT inh green 0%[15.4 µM], BRCT inh red 0%[15.4 µM] and ERK AVP block 30%[11.5 µM].
Screening S=C(c1ccc(-c2ccccc2Cl)o1)N1CCOCC1 returned Pol III holo inh -8%, BRCT inh green -2%, YjeE inh inactive, BRCT inh red 1% and ERK AVP block 25µM*.
For COc1ccc(-c2nc(CSCC(=O)NCc3ccc4c(c3)OCO4)c(C)o2)cc1OC the results were Pol III holo inh -4%, BRCT inh green -3%, YjeE inh inactive, BRCT inh red 0% and ERK AVP block 32µM*.
Screening COc1ccc(-c2cc(=O)c3ccccc3s2)cc1 returned Pol III holo inh -5%, BRCT inh green -5%, YjeE inh inactive, BRCT inh red -2% and ERK AVP block 13µM*.
COc1cc2[nH]c3c(N4CCN(c5ccccn5)CC4)ncnc3c2cc1OC was read as Pol III holo inh -14%, BRCT inh green -3%, YjeE inh inactive, BRCT inh red -3% and ERK AVP block 25µM*.
Screening Cc1ccsc1-c1nc(CSCC(=O)NCc2ccc3c(c2)OCO3)c(C)o1 returned Pol III holo inh -2%, BRCT inh green 0%, YjeE inh inactive, BRCT inh red 1% and ERK AVP block inconclusive.
`CCn1c2ccccc2c2cc(Nc3cc(C)nc4ncnn34)ccc21` gave Pol III holo inh 5%, BRCT inh green 1%, YjeE inh inactive, BRCT inh red -1% and ERK AVP block 25µM*.
`O=C(/C=C/c1c(C(=O)O)[nH]c2cc(Cl)cc(Cl)c12)Nc1ccccc1` gave BRCT inh green 0%, BRCT inh red 0% and ERK AVP block -3%.
CN1CCN(c2nc(-c3cccnc3)nc3ccccc23)CC1 was read as Pol III holo inh -16%, BRCT inh green 0%, YjeE inh inactive, BRCT inh red -3% and ERK AVP block -24%.
